SW480 rerep: DNA re-replication induction in SW480 cells; Potency, µM (titrated, usually from 46.1 µM), without a hit: at the top dose re-replication activation, hits mostly activators; hit rate 1.8% among 340,000; SW480 DNA re-replication, Hoechst DNA content imaging, 48 h; AID 624297; note: % of control where 0% means no effect; nearly all actives have a fitted effect of over 55% in size
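Image-based DNA-content assay: after two days of treatment, nuclei were labelled with the DNA dye Hoechst and imaged, and hits were compounds raising the count of nuclei showing high fluorescence intensity.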
KB-3-1 tox: KB-3-1 parental cell cytotoxicity. KB-3-1 viability, CellTiter-Glo ATP luminescence, 72 h. hit rate 1.4% among 400,000. Potency, µM (highest dose often 46.1 µM), hits mostly cytotoxic. AID 1347075; note: % is set by controls: 0 for no effect and ±100 for the full control effect; nearly all actives have a fitted effect of over 60% in size
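Cytotoxicity in the drug-sensitive parental line KB-3-1 was scored as loss of CellTiter-Glo luminescence following 72 h incubation with compound. Values come from curve fitting of normalized concentration-response data.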
MCF10A rerep: DNA re-replication induction in MCF 10a cells; MCF 10A DNA re-replication, Hoechst nuclear intensity, 48 h; Potency, µM (top dose mostly 46.1 µM), without a hit: top-dose activity, positive = re-replication, hits mostly activators; hit rate 2.9% among 350,000; note: % of control where 0% means no effect; nearly all actives have a fitted effect of over 50% in size
Gal4-VP16 FLuc: Gal4-VP16 reporter inhibition counter-screen; hit rate 3.5% among 310,000; Potency, µM (titrated, usually from 53.6 µM), for the others: at the top dose activity, negative = inhibition, most hits filed as inhibitors; AID 2546; Drosophila S2 Gal4-VP16 UAS-luciferase, luminescence, 20 h;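 note: Gal4-VP16 expression switched on by copper sulfate through the metallothionein promoter; % is set by controls: 0 for no effect and ±100 for the full control effect; nearly all actives have a fitted effect of over 50% in size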
RORgamma inh: ROR gamma (mouse) transcription inhibition. Drosophila S2 Gal4-RORgamma UAS-luciferase reporter, 20 h. P51450. Potency, µM (titrated, usually from 53.6 µM), for inactives: at the top dose activity change, negative = inhibition, actives largely listed as inhibitors. hit rate 5.4% among 310,000; note: % is set by controls: 0 for no effect and ±100 for the full control effect; nearly all actives have a fitted effect of over 60% in size
Target sequence (P51450 whole entry, looked up, the tested form may be a part): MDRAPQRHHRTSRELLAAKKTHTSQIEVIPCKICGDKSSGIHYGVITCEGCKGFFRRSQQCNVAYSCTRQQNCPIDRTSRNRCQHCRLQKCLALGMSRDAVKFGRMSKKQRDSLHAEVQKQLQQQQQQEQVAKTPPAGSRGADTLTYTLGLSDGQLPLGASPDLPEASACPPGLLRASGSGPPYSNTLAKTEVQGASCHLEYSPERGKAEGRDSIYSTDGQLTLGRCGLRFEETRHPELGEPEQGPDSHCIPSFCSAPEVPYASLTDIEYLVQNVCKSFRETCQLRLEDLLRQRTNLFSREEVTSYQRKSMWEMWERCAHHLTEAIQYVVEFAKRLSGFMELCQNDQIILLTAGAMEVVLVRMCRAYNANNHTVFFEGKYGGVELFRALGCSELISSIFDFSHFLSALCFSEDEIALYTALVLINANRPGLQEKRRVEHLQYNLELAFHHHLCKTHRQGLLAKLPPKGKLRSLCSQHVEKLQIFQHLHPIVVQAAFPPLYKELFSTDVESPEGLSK
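A Gal4/UAS one-hybrid system in insect cells: metallothionein-promoter Gal4–ROR gamma fusion plus Photinus luciferase reporter. Copper sulfate 700 uM final, 20 hr ambient incubation, luminescent detection after 10 min with reagent.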
KB-V1 cytotox: KB-V1 MDR subline cytotoxicity; KB-V1 MDR cells viability, CellTiter-Glo, 72 h; Potency, µM (titrated, usually from 46.1 µM), usual class: cytotoxic; hit rate 3.4% among 400,000; AID 1347076; note: % is set by controls: 0 for no effect and ±100 for the full control effect; nearly all actives have a fitted effect of over 60% in size
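KB-V1 cells (P-gp-expressing MDR subline of KB-3-1) in phenol-red-free DMEM with 10% FBS were exposed to library compounds over a concentration series for 72 h at 37 degrees C. Viability read by CellTiter-Glo luminescence; concentration-effect curves fitted after normalization.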
An asterisk follows results filed as active; i = inactive; ? = inconclusive; · = no result shown; [ ] = dose if it differs, or a comment. This is a sample that favours compounds with a hit; in the whole collection about 10% have one here. Calls come from the whole dose curve; as a rule, active = well fitted curve in the direction sought with a large enough effect; inconclusive = small, poorly fitted or top-dose-only effect, or another doubt; inactive = no such curve, though single readings can be large; an effect the other way counts as inactive or inconclusive. Potency is the fitted concentration of half-maximal effect.

SMILES	SW480 rerep	KB-3-1 tox	MCF10A rerep	Gal4-VP16 FLuc	RORgamma inh	KB-V1 cytotox
COc1cc(OC)cc(C(=O)N2CC(=O)Nc3ccc(Cl)cc3C2c2ccccc2)c1 (stereo unspecified)	·	i	·	·	·	i
CCOc1ccccc1NC(=O)Nc1ccc2c(c1)OCO2	-3%	i	14%	4%	53%	i
CCN(CC(O)Cn1c2ccccc2c2ccccc21)S(=O)(=O)c1ccc(C)cc1 (stereo unspecified)	?	?	?	0%	27%	?
O=S(=O)(Nc1c(S(=O)(=O)c2ccccc2)c2nc3ccccc3nc2n1C1CCCCC1)c1ccccc1	14%	i	2.9µM*	-19%	-8%[10 µM]	i
Cc1ccc(C(=O)N(CCCN(C)C)c2nc3ccc(Cl)cc3s2)cc1C	?	i	5%	18µM*	10µM*	i
O=C(COC(=O)c1ccccc1[N+](=O)[O-])NNC(=O)c1cccs1	-5%	i	-1%	·	·	i
CS(=O)(=O)N1CCC(c2noc(-c3ccc(C(F)(F)F)cc3)n2)CC1	-16%	i	26%	10µM*	?	i
CSc1cccc(NC(=O)c2ccc(CN3CCc4ccccc4C3)cc2)c1	?	?	?	2%	36%	?
CN1CCN(C(=O)Nc2cccc(-c3ccccc3)c2)CC1	16µM*	i	?	3%	4%	i
O=C(Nc1ccccc1Br)N1CCC(CN2CCCC2)CC1	·	i	·	·	·	i
Cn1cccc1/C=N/NC(=O)c1cccnc1	-1%	i	?	1%	-40%	i
Oc1ccc(Cl)cc1-c1cc(-c2cccc(Br)c2)n[nH]1	17%	?	?	0.89µM*	?	21µM*
COC(=O)c1ccccc1-c1ccc(/C=N/NC(=O)c2cc3ccccc3o2)o1	-1%	?	?	?	?	13µM*
CC(=O)Cc1nsc(NC(=O)c2cn(-c3ccccc3)nc2-c2ccc(Br)cc2)n1	-16%	i	-2%	14µM*	?	i
CC(Oc1ccccc1F)C(=O)Nc1ccc2ccccc2c1 (stereo unspecified)	1%	12µM*	?	-5%	-21%	?
CCCC[C@@H]1CNC(=S)N1CCCC	-1%	i	?	7.9µM*	2.8µM*	i
Cc1ccc(C(=O)NCCn2c(N)c(C#N)c3nc4ccccc4nc32)cc1	21µM*	?	?	-14%	19%	i
Cc1ccc(N=Cc2cc3c(cc2O)OC(N)=C(C#N)C3c2ccccc2)cc1 (stereo unspecified)	?	?	18µM*	?	?	i
Cc1ccc(C(=O)OCC(=O)NNC(=O)c2cccs2)c(O)c1	18µM*	i	-17%	·	·	i
Nc1nc(N)c(S(=O)(=O)c2ccccc2)c(Nc2ccc(F)cc2)n1	·	i	·	·	·	i
CCOc1ccc(Br)cc1/C(C)=N\NC1=NCCN1	?	6.5µM*	?	7.9µM*	-33%	?
Cc1cccc2c(=O)cc(C)n(CC(=O)N3CCOCC3)c12	-1%	i	2%	1%	5%	i
O=C(NCCC1=CCCCC1)C(=O)NCC(c1ccco1)N1CCN(c2ccccc2)CC1 (stereo unspecified)	?	i	?	3%	13%	?
CC(C)CNC(=O)c1ccccc1NC(=O)c1ccc(CSc2ccccc2)cc1	18%	i	?	-13%	1%	13µM*
CC(C)Oc1ccc(CNC(=O)C2=Cc3ccccc3OC2)cc1	·	i	·	·	·	i
Cc1ccc(-c2nnc(-c3cccc(NC(=O)c4cccs4)c3)o2)cc1	0%	i	10%	-3%	-29%	12µM*

Source: PubChem BioAssay (National Center for Advancing Translational Sciences (NCATS))
